Results published in PubChem BioAssay.
Values without a mark were called inactive. No rule for the calls is given here.

Target: Pantothenate synthetase (Mycobacterium tuberculosis (strain ATCC 25618 / H37Rv)) (UniProt P9WIL5)
Assay: Recombinant Mtb pantothenate synthetase (PanC) inhibitors, coupled enzyme, confirmatory (AID 375);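 also: 0% = full reaction with vehicle and 100% = no enzyme background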
Conditions: coupled enzyme assay; at 10 µM, stronger effect = higher value

Pantothenate synthetase (Mycobacterium tuberculosis (strain ATCC 25618 / H37Rv)), sequence (P9WIL5 whole entry, looked up): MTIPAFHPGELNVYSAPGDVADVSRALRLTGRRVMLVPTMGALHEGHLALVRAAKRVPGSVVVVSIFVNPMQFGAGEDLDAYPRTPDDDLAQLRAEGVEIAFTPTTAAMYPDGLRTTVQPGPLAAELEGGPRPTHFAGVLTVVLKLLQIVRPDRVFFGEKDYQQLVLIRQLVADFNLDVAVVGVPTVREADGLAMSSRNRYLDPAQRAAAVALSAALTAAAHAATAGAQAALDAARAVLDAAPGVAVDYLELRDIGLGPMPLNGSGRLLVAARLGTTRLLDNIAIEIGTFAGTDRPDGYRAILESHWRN

SMILES | inhibition
CCCCOC(=O)c1[nH]c2c(c1C)C(=O)CC(c1cc(OC)c(OC)c(OC)c1)C2 (stereo not given) | 10%
CCOc1ccc(Cn2nnc(C(=O)Nc3cc(C)cc(C)c3)c2N)cc1 | 0%
CCN(CC)CCNC(=O)c1cc(Cl)c(N)cc1OC | 0%
c1ccc2c(c1)CNC1(CCCCC1)C2 | 3%
Cc1ccc(CCSCC(=O)O)cn1 | 0%
CC(C)CNC(=O)C1C2C=CC(C2)C1C(=O)O (stereo not given) | 7%
CC1CCCN(C(=O)CN2CCN(C(=O)c3ccco3)CC2)C1 (stereo not given) | 0%
COc1ccc(CCNC(=O)C2CC(=O)N(c3ccccc3)C2)cc1OC (stereo not given) | 0%
O=C1N[C@@H](Cc2cnc[nH]2)C(=O)N2CCC[C@@H]12 | 0%
CCOc1ccccc1C(=O)Nc1nnc(CC)s1 | 0%
CC(=O)N1CCN(S(=O)(=O)c2ccc(S(=O)(=O)NCC(C)C)cc2)CC1 | 5%
Cc1ccc2c(c1)c1c(n2CC(O)Cn2c(C)nc3ccccc32)/C(=N\O)CCC1 (stereo not given) | 5%
COc1cc2c(cc1OC)CN(CC(=O)Nc1cccc(C)c1)CC2 | 11%
c1ccc(CCn2nnnc2C(c2cccs2)N2CCOCC2)cc1 (stereo not given) | 1%
CC1CCCN(C(=O)c2cc3c(-c4ccc(Cl)cc4)nn(C)c3s2)C1 (stereo not given) | 4%
COc1cccc(C2CC(c3ccc(C)cc3)n3nc(N)nc3N2)c1 (stereo not given) | 15%
O=C(O)c1ccc(-c2ccc(O)c(F)c2)cc1 | 1%
CC1CCc2nn(CC(=O)NCCCN3CCOCC3)cc2C1 (stereo not given) | 0%
CC(NC(=O)c1ccc(F)cc1)C(c1cccs1)N1CCN(C)CC1 (stereo not given) | 3%
CNC(=O)NCCN1CCCC1=O | 6%

SMILES | inhibition
Cc1nc2sc(C(c3ccco3)N3CCN(c4ccccc4F)CC3)c(O)n2n1 (stereo not given) | 0%
CCS(=O)(=O)N1CCCC(C(=O)NCc2cccc(OC)c2)C1 (stereo not given) | 1%
COc1cccc(-c2cc(C(=O)N3CCCc4ccccc43)no2)c1 | 0%
CC(CCc1ccccc1)NC(=O)C1CCCN(c2nnc(-n3cccc3)s2)C1 (stereo not given) | 0%
Nc1nonc1-n1nnc(C(=O)c2ccccc2)c1-c1ccccc1 | 0%
Cc1ccc(Cn2c(SCCN3CCCCC3)nc3c2c(=O)[nH]c(=O)n3C)cc1 | 2%
CCCCOc1ccc(-c2nnn(CC(=O)NCc3ccco3)n2)cc1 | 0%
COc1ccc(S(=O)(=O)Nc2cccc(C)n2)c2ccccc12 | 2%
CCOc1ccccc1N1C(=O)CC(Sc2ncccc2C(=O)O)C1=O (stereo not given) | 0%
C=CCN(C(=O)CNC(=O)c1ccco1)C(C(=O)NC1CCCCC1)c1ccccc1F (stereo not given) | 0%
Cc1cc(C)n(Cc2nc3ccccc3n2C)n1 | 0%
CCCCOn1c(C)c(C(=O)OCC)c2c3nonc3ccc21 | 0%
COCCCNC(=O)Cn1cc2c(n1)CCC(C)C2 (stereo not given) | 3%
CCOC(=O)CSc1nnc(CCc2nc3ccccc3[nH]2)n1C | 10%
Cc1ccc(-c2nnc(-c3cccc(Br)c3)o2)cc1 | 0%
O=C(Cn1nnc(-c2cccs2)n1)OC1CCCCC1 | 4%
CC1Oc2ccccc2N(CC(=O)NCc2cccs2)C1=O (stereo not given) | 0%
Cc1ccc(-n2ncc3c(Nc4c(C)n(C)n(-c5ccccc5)c4=O)ncnc32)c(C)c1 | 10%
O=C(NCC(c1cccnc1)N1CCOCC1)c1cccs1 (stereo not given) | 0%
O=C(O)c1ccc(NC(=O)c2cccs2)cc1 | 0%
